# Where “and” joins values, the source holds several entries; their conditions need not be identical. Equal values may be shown once. Records with an inconclusive call do not appear. Some structures have more than one record in an assay (separate samples or runs), and their calls can disagree. Calls of active or inactive are those of the source. Calls follow the shape of the full dose curve.
# Experiment: Nuclear factor erythroid 2-related factor 2/antioxidant responsive element (Nrf2/ARE) small molecule agonists: luciferase reporter gene qHTS assay in human keratinocytes (AID 1919969); also: nearly all actives have a fitted effect of over 35% in size
# Conditions: KeratinoSens HaCaT ARE-luciferase, luminescence, 24 h; series mostly up to 92.4 µM; activity, positive = activation: at the top concentration
# Text: National Center for Advancing Translational Sciences [NCATS]
# Division of Preclinical Innovation [DPI]
# U.S. Environmental Protection Agency [EPA]
# National Institutes of Environmental Health Sciences [NIEHS]
# National Toxicology Program [NTP]
# U.S. Food and Drug Administration [FDA]
# Oxidative stress has been implicated in the pathogenesis of a variety of diseases ranging from cancer to neurodegeneration. The antioxidant response element (ARE) signaling pathway plays an important role in the amelioration of oxidative stress. The KeratinoSens (Givaudan, Switzerland) is an in vitro test method which quantifies luciferase induction as a measure of activation of Keap1-Nrf2-antioxidationt/electrophile response element (ARE) dependant pathway in HaCaT human keratinocytes stably transfected with a selectable plasmid. The KeratinoSens assay is a cell-based assay with a reporter cell line to detect potential skin sensitizers by their ability to induce the Nrf2/ARE-response. The activation of the report gene under culture conditions can be detected by ONE-Glo Luciferase Assay System (Promega, Madison, WI). This cell line has been used to screen the Tox21 10K compound library to identify agonists that induce oxidative stress. The cytotoxicity of the Tox21 compound library against the KS-ARE cell line was tested in parallel by measuring the cell viability using CellTiter- Fluor assay system (Promega, Madison, WI) in the same wells.
# HaCaT derived cell line KeratinoSens were dispensed at 1,500 cells/5uL/well in 1536-well white wall/solid bottom plates using a Multidrop Combi (ThermoFisher Scientific, Waltham, MA) dispenser. After the assay plates were incubated at 37 C/5% CO2 for 5 h, 23 nL of compounds dissolved in DMSO, positive controls or DMSO only was transferred to the assay plate by a pintool workstation (Kalypsys, San Diego, CA). The plates were incubated at 37 C/5% CO2 for 23 h, followed by addition of 1uL/well of CellTiter-Fluor reagent into the assay plates using a Flying Reagent Dispenser (Aurora Discovery, San Diego, CA) for cell viability readout that measures cytotoxicity. After 1 h incubation at 37 C/5% CO2 the fluorescence intensity was measured using a ViewLux (PerkinElmer, Shelton, CT) plate reader. Then 4uL/well of One-Glo were added using a Flying Reagent Dispenser. After the plates were incubated at room temperature for 30 min, the luminescence intensity in the assay plates was measured using ViewLux plate reader.
# % is scaled to controls: 0 for no effect and ±100 for the full control effect; potency is read from the fitted curve at half-maximal effect.
Compound,"activity, positive = activation",Potency
CC(C)=CCCC(C)CC=O (stereo not given),-9.32% (inactive),
O=S(=O)(O)c1cc(O)c(O)c(S(=O)(=O)O)c1,-11.6% (inactive),
O=S(=O)(O)CCN1CCN(CCO)CC1,6.46% (inactive),
O=CC1CC=CCC1 (stereo not given),-1.7% (inactive),
O=c1[nH]cnc2c1ncn2[C@@H]1O[C@H](CO)[C@@H](O)[C@H]1O,-0.281% [at 42.5 µM] (inactive),
CCN(Cc1cccc(S(=O)(=O)O)c1)c1ccccc1,-10.5% (inactive),
CC1(C)C(=O)N(Br)C(=O)N1Cl,9.01% (inactive),
Nc1ccc([N+](=O)[O-])c(C(F)(F)F)c1,-4.29% [at 42.5 µM] (inactive),
COc1ccccc1/C=C/C=O,,54.5 µM (active)
OCCCCl,-7.94% (inactive),
Nc1ccc2cc3ccccc3cc2c1,,inactive
CCCCOC(=O)CCCCCCCC(=O)OCCCC,-10.8% (inactive),
C=CCCCCCCCCCCCCCCCC,1.31% [at 8.39 µM] (inactive),
CC(=O)c1cccc([N+](=O)[O-])c1,-11.2% (inactive),
O=C(c1ccc(Cl)cc1)c1ccc(Cl)cc1,4.09% (inactive),
c1ccc2c(c1)CCC2,,13.7 µM (active)
c1ccc(CNc2ncnc3c2ncn3C2CCCCO2)cc1 (stereo not given),,1.72 µM (active)
CCC(C)S (stereo not given),-3.8% [at 3.27 µM] (inactive),
Clc1nc(Cl)c(Cl)c(Cl)c1Cl,8.04% (inactive),
Nc1ccccc1N,,31.4 µM (active) and 7.7 µM (active)

Compound,"activity, positive = activation",Potency
CN/C(=C\[N+](=O)[O-])NCCSCc1ccc(CN(C)C)o1,,inactive
CCOc1ccc2c(c1)C(C)=CC(C)(C)N2,,68.2 µM (active) and 68.6 µM (active)
COC(=O)c1ccc(C)cc1C1=NC(C)(C(C)C)C(=O)N1 (stereo not given),-11% (inactive),
CCC(C)=O,-3.89% (inactive),
CC[C@@H]1C[C@H](N(Cc2cc(C(F)(F)F)cc(C(F)(F)F)c2)C(C)=O)c2cc(C(F)(F)F)ccc2N1C(=O)OC(C)C,-10.3% (inactive),
Cc1ccc(C)o1,-1.73% (inactive),
O=Cc1ccccc1C=O,,24.3 µM (active) and inactive
CCC(OCCCOC)OC(C)=O (stereo not given),-1.89% (inactive),
CN1CCCC1=O,-8.34% (inactive),
CN(C)CCCNCCCN(C)C,-6.76% (inactive),
CC(=O)OCCN(CCOC(C)=O)c1ccc(N=Nc2ccc([N+](=O)[O-])cc2C#N)cc1,-0.559% (inactive),
CC(CC=O)CC(C)(C)C (stereo not given),0.922% (inactive),
CC(C)=CCC/C(C)=C/C#N,5.18% (inactive),
FC(F)(F)C(Cl)Br (stereo not given),-6.44% (inactive),
CCCCCCCCCCCCCCCC(=O)OC,0.79% [at 19 µM] (inactive),
Nc1c2ccccc2nc2ccccc12,,6.03 µM (active) and 6.68 µM (active)
C[n+]1ccn(CCO)c1,,inactive
CCCCOCCCC,-4.67% (inactive),
CN1CCc2cccc3c2[C@H]1Cc1ccc(O)c(O)c1-3,5.55% [at 42.5 µM] (inactive),
COC(=O)/C=C(/C)N,-2.25% [at 42.5 µM] (inactive),

# — PubChem BioAssay (Tox21)
